# PubChem BioAssay
# Inconclusive results are not listed. For some assays here: Potency and affinity values are given separately. The source made the active and inactive calls.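 The calls were made as follows, unless noted: active = compounds killing one labelled cell type while sparing the other, by normalised counts and ratio limits, not self-fluorescent; inactive = the rest.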
# Legend:
# [1] = differential killing of epithelial or mesenchymal cells, primary screen, imaging, PC-3E GFP, TEM4-18 mCherry, co-culture (AID 1345086); settings: imaging cell counts, at 1 µM; for red/green cell ratio (normalised): actives lie on both sides, counts scaled to control wells, 1 = unselective;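 as to all read-outs here: cells exposed to compound for 72 h before imaging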;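 as to red/green cell ratio (normalised): normalised mesenchymal count divided by normalised epithelial count so high means epithelial killing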
# [2] = biological target: Mitogen-activated protein kinase 7 (Homo sapiens) (UniProt Q13164); experiment: ERK5 transactivation activators in reporter cells, primary screen, cell-based, HTS (AID 1508626;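 active = luciferase signal above three times the same-plate solvent-only control wells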;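 also: luciferase driven by Gal4-ERK5 fusion binding five Gal4 sites before minimal TATA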); settings: HeLa Gal4-ERK5 transactivation, 18 h, at 5 µM, stronger effect = higher value
# [3] = polyglutamine-triggered caspase-3 activation inhibitors, cell-based (AID 1583); settings: polyglutamine-induced caspase-3 activation, cell assay; stronger effect = higher value;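 tested at 10 µM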
# [4] = suppressors of polyQ aggregation in yeast, 75Q-TubU reporter (AID 1593); settings: Yeast 75Q polyglutamine aggregation reporter
# [5] = rescue of polyQ-huntingtin neuronal dysfunction in worms, whole organism, C. elegans mechanosensory neurons, N-terminal huntingtin (AID 1599); settings: touch response, stronger effect = higher value
# [6] = inhibitors of mitochondrial cytochrome c release, biochemical, purified mitochondria (AID 1603); settings: stronger effect = lower value;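 also: mouse liver mitochondria challenged with calcium chloride; signal normalized to the plate average as 100%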
# [7] = inhibitors of polyQ protein aggregation (AID 1604); settings: polyglutamine-induced protein aggregation inhibition assay; stronger effect = higher value; tested at 2.5 µM
# [8] = protection against mutant huntingtin cytotoxicity, PC12 cells, LDH release (AID 1610); settings: PC12 mutant huntingtin toxicity, final LDH at 4 uM, stronger effect = lower value
# [9] = enhancers of glutamate uptake in motor neurons, MN-1 cell line (AID 1612); settings: MN-1 motor neuron cells, stronger effect = higher value;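 also: tested at 1 µM final; 0% = mean of DMSO vehicle wells on each plate; positive means more glutamate uptake than control and negative means less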
# [10] = suppressors of polyglutamine aggregation in yeast, 75Q-TubH (AID 1616); settings: S. cerevisiae 75Q-TubH polyglutamine aggregation suppression; stronger effect = higher value
# [11] = biological target: NAD(+) hydrolase SARM1 (Homo sapiens) (UniProt Q6SZW1); experiment: SARM1 TIR NADase inhibitors, cell lysate, NAD-Glo luminescence (AID 1508614;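 active = compound whose remaining NAD level is above about 45 nM, limit read from the data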;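 also: higher remaining NAD means stronger inhibition of SARM1 NADase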); settings: SAM-TIR HEK293T lysate NADase, at 1 µM, stronger effect = higher value
# [12] = protection of motor neurons from glutamate death, cell-based, TUNEL DNA degradation staining, MNGlu (AID 1594; call rule not given here); settings: glutamate-induced death, at 1 µM, stronger effect = higher value
# [13] = reducers of polyQ inclusions in PC12 cells, cell-based, NGF-treated PC12, GFPQ80 (AID 1614); settings: PC12 NGF-treated GFP-polyQ80 inclusion reduction;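 also: lower means fewer inclusions and 0 means no inclusions at all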
# [14] = liver-stage malaria parasite growth inhibition, primary screen, cell-based, HepG2, luciferase luminescence, HepG2 viability (AID 624349; in the data active = parasite load remaining mostly below about 12%, no sharp cut-off; inactive = mostly above about 10%;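 also: 100% = mean of DMSO negative control wells on the same plate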); settings: P. berghei liver stage in HepG2, luciferase luminescence, concentration not given here; parasite load remaining: stronger effect = lower value; viability: measured here: HepG2 viability without parasites
# [15] = measured here: epithelial PC-3E GFP cell survival
# [16] = measured here: mesenchymal TEM4-18 mCherry cell survival
# NAD(+) hydrolase SARM1 (Homo sapiens), sequence (Q6SZW1 whole entry, looked up): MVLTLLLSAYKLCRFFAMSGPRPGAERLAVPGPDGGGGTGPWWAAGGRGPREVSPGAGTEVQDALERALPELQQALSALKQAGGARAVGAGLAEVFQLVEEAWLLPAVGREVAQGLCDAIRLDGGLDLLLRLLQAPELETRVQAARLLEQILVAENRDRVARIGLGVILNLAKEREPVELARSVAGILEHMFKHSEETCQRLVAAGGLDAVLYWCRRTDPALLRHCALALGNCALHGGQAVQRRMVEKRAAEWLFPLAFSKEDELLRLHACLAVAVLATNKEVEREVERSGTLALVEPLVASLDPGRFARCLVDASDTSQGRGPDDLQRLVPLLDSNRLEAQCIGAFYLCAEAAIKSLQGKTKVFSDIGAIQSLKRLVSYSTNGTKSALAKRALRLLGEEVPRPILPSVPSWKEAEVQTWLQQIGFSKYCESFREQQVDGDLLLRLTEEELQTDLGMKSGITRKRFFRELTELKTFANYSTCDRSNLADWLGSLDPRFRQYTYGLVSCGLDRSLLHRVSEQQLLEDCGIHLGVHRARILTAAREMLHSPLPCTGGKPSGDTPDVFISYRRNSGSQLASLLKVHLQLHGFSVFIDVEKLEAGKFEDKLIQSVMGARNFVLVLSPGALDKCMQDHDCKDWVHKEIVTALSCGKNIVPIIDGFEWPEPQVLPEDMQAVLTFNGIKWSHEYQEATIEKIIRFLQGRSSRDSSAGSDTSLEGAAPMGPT
# Mitogen-activated protein kinase 7 (Homo sapiens), sequence (Q13164 whole entry, looked up, the tested form may be a part): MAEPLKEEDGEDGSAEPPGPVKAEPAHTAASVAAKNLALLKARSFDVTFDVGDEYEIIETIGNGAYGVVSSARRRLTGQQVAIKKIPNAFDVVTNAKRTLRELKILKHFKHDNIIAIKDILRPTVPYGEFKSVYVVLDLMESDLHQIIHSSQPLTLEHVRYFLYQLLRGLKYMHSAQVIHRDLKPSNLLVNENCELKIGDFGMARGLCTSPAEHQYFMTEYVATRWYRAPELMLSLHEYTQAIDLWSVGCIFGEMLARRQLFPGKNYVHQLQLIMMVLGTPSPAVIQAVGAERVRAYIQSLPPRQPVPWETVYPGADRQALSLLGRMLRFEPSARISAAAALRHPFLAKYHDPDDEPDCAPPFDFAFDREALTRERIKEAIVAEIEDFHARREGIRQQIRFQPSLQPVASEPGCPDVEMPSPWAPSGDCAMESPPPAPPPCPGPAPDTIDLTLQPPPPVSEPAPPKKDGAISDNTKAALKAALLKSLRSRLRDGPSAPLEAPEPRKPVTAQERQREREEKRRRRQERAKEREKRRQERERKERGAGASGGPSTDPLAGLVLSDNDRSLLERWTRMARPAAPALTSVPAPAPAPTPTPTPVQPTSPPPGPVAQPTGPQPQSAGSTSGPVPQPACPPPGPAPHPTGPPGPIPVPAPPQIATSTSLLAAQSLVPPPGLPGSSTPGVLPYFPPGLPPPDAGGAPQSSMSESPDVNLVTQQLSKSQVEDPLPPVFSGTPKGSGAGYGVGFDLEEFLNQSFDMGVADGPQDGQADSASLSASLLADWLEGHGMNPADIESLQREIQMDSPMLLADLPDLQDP
structure (smiles),measurement,setting,value
COc1ccc2c(c1)O[C@H]1c3ccc(OC)cc3OC[C@@H]21,red/green cell ratio (normalised),[1],1.06 (inactive)
same,normalised cell number,[1]; [15],1
same,normalised cell number,[1]; [16],1.07
same,luciferase signal,[2],68 AU (inactive)
CC(=O)Oc1cc(C)c2c(c1C(OC(C)=O)OC(C)=O)Oc1c(c(C)c(OC(C)=O)c3c1C(OC(C)=O)OC3=O)OC2=O (centres undefined),red/green cell ratio (normalised),[1],0.89 (inactive)
same,normalised cell number,[1]; [15],1.03
same,normalised cell number,[1]; [16],0.92
same,luciferase signal,[2],124 AU (inactive)
OCC(S)CS (centres undefined),inhibition,[3],11.1%
same,score,[4],-0.34
same,rescue above control,[5],28.1
same,cytochrome c release ratio,[6],0.92
same,inhibition of aggregation,[7],68.7%
same,normalised LDH release,[8],0.667
same,glutamate uptake change,[9],23.2%
same,aggregation suppression score,[10],-0.815
same,red/green cell ratio (normalised),[1],1.01 (inactive)
same,normalised cell number,[1]; [15],0.72
same,normalised cell number,[1]; [16],0.73
same,remaining NAD,[11],10 nM (inactive)
same,luciferase signal,[2],92 AU (inactive)
COC1=CC(=O)C(O)=C/C1=C\C=C\c1ccccc1,red/green cell ratio (normalised),[1],1.11 (inactive)
same,normalised cell number,[1]; [15],0.95
same,normalised cell number,[1]; [16],1.06
same,luciferase signal,[2],12 AU (inactive)
CC(=O)O[C@H]1C[C@@H](O)C(C)(C)C2C[C@@H](OC(C)=O)[C@]3(C)C(CC[C@@]4(C)[C@H](c5ccoc5)OC(=O)C5OC543)[C@]21C (some centres undefined),red/green cell ratio (normalised),[1],0.84 (inactive)
same,normalised cell number,[1]; [15],0.84
same,normalised cell number,[1]; [16],0.7
same,luciferase signal,[2],40 AU (inactive)
C=C[C@@]1(C)CC(=O)[C@@]2(O)[C@](C)(O1)[C@@H](O)[C@@H](O)C1C(C)(C)CC[C@H](O)[C@@]12C (some centres undefined),red/green cell ratio (normalised),[1],1.15 (inactive)
same,normalised cell number,[1]; [15],0.91
same,normalised cell number,[1]; [16],1.05
same,luciferase signal,[2],80 AU (inactive)
CC(CCC(=O)O)[C@H]1CCC2C3C[C@H](O)[C@@H]4C[C@H](O)CC[C@]4(C)C3CC[C@@]21C (some centres undefined),red/green cell ratio (normalised),[1],0.83 (inactive)
same,normalised cell number,[1]; [15],1.24
same,normalised cell number,[1]; [16],1.03
same,luciferase signal,[2],60 AU (inactive)
O=c1cc(-c2ccc(O)cc2)oc2ccc(O)cc12,red/green cell ratio (normalised),[1],1 (inactive)
same,normalised cell number,[1]; [15],0.97
same,normalised cell number,[1]; [16],0.97
same,luciferase signal,[2],52 AU (inactive)
O=C(/C=C/c1ccc(O)cc1)c1ccccc1O,red/green cell ratio (normalised),[1],0.93 (inactive)
same,normalised cell number,[1]; [15],1.02
same,normalised cell number,[1]; [16],0.94
same,luciferase signal,[2],96 AU (inactive)
Nc1ccc(C(=O)O)c(O)c1 (tested in a mixture with another compound),inhibition,[3],-9.55%
same,score,[4],1.25
same,protection,[12],60% (active)
same,rescue above control,[5],-2.24
same,cytochrome c release ratio,[6],0.96
same,inhibition of aggregation,[7],69%
same,glutamate uptake change,[9],-12.2%
same,inclusion score,[13],2
same,aggregation suppression score,[10],1.1
same,parasite load remaining,[14],155% (inactive)
same,viability,[14],85.3%
same,red/green cell ratio (normalised),[1],0.93 (inactive)
same,normalised cell number,[1]; [15],1.14
same,normalised cell number,[1]; [16],1.06
same,remaining NAD,[11],10 nM (inactive)
COc1ccc(-c2cc(=O)c3c(OC)c(OC)c(OC)cc3o2)cc1OC,red/green cell ratio (normalised),[1],1.21 (inactive)
same,normalised cell number,[1]; [15],0.9
same,normalised cell number,[1]; [16],1.08
same,luciferase signal,[2],36 AU (inactive)
COc1ccc(/C=C/C(=O)c2ccc(O)cc2O)cc1,red/green cell ratio (normalised),[1],1.07 (inactive)
same,normalised cell number,[1]; [15],0.93
same,normalised cell number,[1]; [16],0.99
same,luciferase signal,[2],100 AU (inactive)
CC(=O)OCC(OC(C)=O)C(OC(C)=O)C(OC(C)=O)C(OC(C)=O)C(COC(C)=O)OC(C)=O (centres undefined),red/green cell ratio (normalised),[1],1.06 (inactive)
same,normalised cell number,[1]; [15],0.99
same,normalised cell number,[1]; [16],1.05
same,luciferase signal,[2],80 AU (inactive)
COc1ccc([C@@H](C)C(=O)c2ccc(O)cc2O)cc1,red/green cell ratio (normalised),[1],1.1 (inactive)
same,normalised cell number,[1]; [15],0.96
same,normalised cell number,[1]; [16],1.05
same,luciferase signal,[2],20 AU (inactive)
C[C@@H]1O[C@@H](O[C@H]2[C@H](Oc3cc(O)c4c(=O)cc(-c5ccc(O)cc5)oc4c3)O[C@H](CO)[C@@H](O)[C@@H]2O)[C@H](O)[C@H](O)[C@H]1O,red/green cell ratio (normalised),[1],1.02 (inactive)
same,normalised cell number,[1]; [15],0.87
same,normalised cell number,[1]; [16],0.89
same,luciferase signal,[2],56 AU (inactive)
O=C(/C=C/c1ccccc1)c1ccc(O)cc1O,red/green cell ratio (normalised),[1],0.95 (inactive)
same,normalised cell number,[1]; [15],1.05
same,normalised cell number,[1]; [16],1
same,luciferase signal,[2],52 AU (inactive)
COc1ccc2c(c1)OCC(Cc1ccc(O)c(OC)c1)C2=O (centres undefined),red/green cell ratio (normalised),[1],0.93 (inactive)
same,normalised cell number,[1]; [15],1.04
same,normalised cell number,[1]; [16],0.96
same,luciferase signal,[2],84 AU (inactive)
C#CCCCCCCCCCCCc1ccco1,red/green cell ratio (normalised),[1],0.97 (inactive)
same,normalised cell number,[1]; [15],1.01
same,normalised cell number,[1]; [16],0.98
same,luciferase signal,[2],148 AU (inactive)
CNC(C)[C@@H]1CC[C@@H](N)[C@@H](OC2[C@@H](N)C[C@@H](N)[C@H](OC3OC[C@](C)(O)[C@H](NC)[C@H]3O)[C@H]2O)O1 (some centres undefined),inhibition,[3],-0.7%
same,score,[4],1.63
same,rescue above control,[5],-1.8
same,cytochrome c release ratio,[6],2.33
same,inhibition of aggregation,[7],66.7%
same,glutamate uptake change,[9],1.4%
same,inclusion score,[13],2
same,aggregation suppression score,[10],1.62
same,red/green cell ratio (normalised),[1],1.29 (inactive)
same,normalised cell number,[1]; [15],1.02
same,normalised cell number,[1]; [16],1.32
same,remaining NAD,[11],10 nM (inactive)
same,luciferase signal,[2],28 AU (inactive)
CC(=O)O[C@@H]1CC2C(C)(C)[C@H](O)C=C[C@]2(C)C2CC[C@@]3(C)[C@H](c4ccoc4)OC(=O)C4OC43[C@@]21C (some centres undefined),red/green cell ratio (normalised),[1],1.02 (inactive)
same,normalised cell number,[1]; [15],1.17
same,normalised cell number,[1]; [16],1.19
same,luciferase signal,[2],56 AU (inactive)
COc1ccc(-c2cc(=O)c3c(O)cc(OC)c(OC)c3o2)c(OC)c1,red/green cell ratio (normalised),[1],1.02 (inactive)
same,normalised cell number,[1]; [15],0.97
same,normalised cell number,[1]; [16],0.99
same,luciferase signal,[2],108 AU (inactive)
COc1ccc([C@H]2COc3c(ccc(O)c3OC)C2)c(OC)c1O,red/green cell ratio (normalised),[1],0.9 (inactive)
same,normalised cell number,[1]; [15],0.99
same,normalised cell number,[1]; [16],0.9
same,luciferase signal,[2],60 AU (inactive)
CC(=O)Oc1ccc2c(c1C(C)C)CCC1C(C)(C)CCC[C@]21C (some centres undefined),red/green cell ratio (normalised),[1],0.8 (inactive)
same,normalised cell number,[1]; [15],1.07
same,normalised cell number,[1]; [16],0.86
same,luciferase signal,[2],20 AU (inactive)
C/C1=C/CC(C)(C)/C=C/C/C(C)=C/CC1,red/green cell ratio (normalised),[1],0.95 (inactive)
same,normalised cell number,[1]; [15],1.06
same,normalised cell number,[1]; [16],1.01
same,luciferase signal,[2],60 AU (inactive)
CC(=O)O[C@@H]1CC[C@@]2(C)C(CC[C@]3(C)C2CC=C2C4CC(C)(C)CC[C@]4(C(=O)O)CC[C@]23C)C1(C)C (some centres undefined),red/green cell ratio (normalised),[1],0.84 (inactive)
same,normalised cell number,[1]; [15],1.04
same,normalised cell number,[1]; [16],0.87
same,luciferase signal,[2],44 AU (inactive)
O=C(O)/C=C/C=C/c1ccc2c(c1)OCO2,red/green cell ratio (normalised),[1],1.14 (inactive)
same,normalised cell number,[1]; [15],0.9
same,normalised cell number,[1]; [16],1.03
same,luciferase signal,[2],24 AU (inactive)
C=CCCCCCCCCCCCc1ccco1,red/green cell ratio (normalised),[1],1.12 (inactive)
same,normalised cell number,[1]; [15],0.9
same,normalised cell number,[1]; [16],1.01
same,luciferase signal,[2],112 AU (inactive)
C[C@]12CCC3c4ccc(OC(=O)c5ccccc5)cc4CCC3C1CCC2=O (some centres undefined),red/green cell ratio (normalised),[1],0.85 (inactive)
same,normalised cell number,[1]; [15],1.24
same,normalised cell number,[1]; [16],1.05
same,luciferase signal,[2],40 AU (inactive)
CC(C)(N=NC(C)(C)C(=N)N)C(=N)N,red/green cell ratio (normalised),[1],1.04 (inactive)
same,normalised cell number,[1]; [15],1.17
same,normalised cell number,[1]; [16],1.22
same,luciferase signal,[2],20 AU (inactive)
CC(=O)OC/C=C(\C)CC/C=C(\C)CC/C=C(\C)CC/C=C(\C)CC/C=C(\C)CC/C=C(\C)CC/C=C(\C)CC/C=C(\C)CCC=C(C)C,red/green cell ratio (normalised),[1],0.99 (inactive)
same,normalised cell number,[1]; [15],1.05
same,normalised cell number,[1]; [16],1.04
same,luciferase signal,[2],84 AU (inactive)
